Experimental findings from PubChem BioAssay are described below.

Active and inactive are the calls of the source.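 How the source made its calls, unless noted: active means visually confirmed hit in the image check and inhibition above 20%; inconclusive means visually confirmed hit but inhibition not above 20%; inactive means no visual hit in the image check.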

A short description of assay [1]: inhibitors of TNFa-induced NFkB p65 translocation, primary screen, imaging, HUVEC, MLSMR starter and 10KST1 sets (AID 438;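 active means inhibition above 20% together with a positive visual image hit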;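 further: compound added about 3h40 before a 20 min TNFalpha stimulation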;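 on inhibition: signal is the nuclear over cytoplasmic p65 intensity ratio per well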). The following applies: HUVEC TNFa-induced p65 nuclear translocation; cell count: measured here: nuclei count (cytotoxicity indicator), at 2.08 µM; inhibition: at 2 µM, stronger effect = higher value, 0% TNFa-plus-vehicle, 100% no-TNFa wells.
Assay [2] is described as follows: inhibitors of mutant huntingtin aggregation, primary screen, imaging, exon1htt(103Q)mCFP cells, high-content imaging (AID 483;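 active means visual image review flags a hit and inhibition of aggregation exceeds 20%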;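 further: compound exposure lasted 3 days before fixation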;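 on nuclei count: percent of the per-plate median nuclei count of sample wells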). The note with it: exon1htt(103Q)mCFP cell line, aggregate imaging, at 2 µM; inhibition of aggregation: stronger effect = higher value; nuclei count: measured here: cell count, toxicity.
Assay [3] in a line: inhibitors of E-selectin induction by TNFa, primary screen, imaging, HUVEC, immunofluorescence, MLSMR starter and 10KST1 sets (AID 487).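 On inhibition: signal is fraction of cell area covered by stained E-selectin grains.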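 On nuclei count: 100% = median nuclei count of all wells on the same plate.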 The note with it: HUVEC TNFalpha-induced E-selectin immunofluorescence imaging, at 2 µM; inhibition: stronger effect = higher value; nuclei count: measured here: cell number, toxicity.
The target of assay [4] is Voltage-gated potassium channel subunit beta-2 (Rattus norvegicus) (UniProt P62483). The experiment in a line: KvBeta enzyme negative modulators, primary screen, biochemical, NADPH fluorescence (AID 622;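 active means fluorescence slope higher than the sample average by over 3 SD, cut at about -0.22 in these data, passing the limit was not always enough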;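 further: slope of raw intensity against log time taken from 70 to 1610 s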). The note with it: recombinant KvBeta, 4-cyanobenzaldehyde reduction, at 10 µM, stronger effect = higher value.
The target is the same in assay [5]. As to the kind of experiment: KvBeta positive modulators, primary screen, biochemical, NADPH fluorescence (AID 623;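 active means NADPH fluorescence slope more negative than the mean of all samples by about 3 SD, 99.7% confidence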;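 further: fluorescence intensity change per second fitted from 20 to 320 s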). The note with it: Recombinant KvBeta, NADPH fluorescence decrease slope, 10 min; at 10 µM; stronger effect = lower value.
For assay [6], the target named is Alpha-2C adrenergic receptor (Homo sapiens) (UniProt P18825). As to the kind of experiment: modulators of alpha2C/GIRK thallium flux, primary screen, cell-based, HEK293 alpha2C/GIRK1/2 (AID 624;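 active means fluorescence slope after compound addition differing from the mean of all screened samples at 99.7% confidence, in either direction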;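 further: slope of fluorescence ratio to pre-addition baseline per second over 15 to 24 s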). The following applies: thallium flux BTC fluorescence, at 10 µM, actives lie on both sides.
Assay [7] in a line: inhibitors of Sendai virus-induced IRF3 signaling, primary screen, TLR/RLR signaling modifier project, cell-based, Sendai virus stimulus, luciferase, 10K MLSCN set (AID 602276;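 active means inhibition at or above 50% at 10 µM; inactive means inhibition below 50%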;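 further: firefly luciferase from ISG56 promoter only with Renilla not read in this screen; 0% = Sendai virus plus DMSO and 100% = medium plus DMSO without virus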). The following applies: HEK293 RL24 IRF3 luciferase reporter, at 10 µM, stronger effect = higher value. A general note: A reporter such as luciferase makes a cellular process visible.
Assay [8] in a line: inhibitors of poly I:C-induced TLR3 signaling, primary screen, cell-based, poly I:C stimulus, luciferase, 10K MLSCN set (AID 602277;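 active means inhibition of the reporter signal at or above 50%; inactive means inhibition below 50%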). The note with it: HEK293-TLR3 RL24 IRF3 luciferase reporter, at 10 µM, stronger effect = higher value.

Voltage-gated potassium channel subunit beta-2 (Rattus norvegicus), sequence (P62483 whole entry, looked up): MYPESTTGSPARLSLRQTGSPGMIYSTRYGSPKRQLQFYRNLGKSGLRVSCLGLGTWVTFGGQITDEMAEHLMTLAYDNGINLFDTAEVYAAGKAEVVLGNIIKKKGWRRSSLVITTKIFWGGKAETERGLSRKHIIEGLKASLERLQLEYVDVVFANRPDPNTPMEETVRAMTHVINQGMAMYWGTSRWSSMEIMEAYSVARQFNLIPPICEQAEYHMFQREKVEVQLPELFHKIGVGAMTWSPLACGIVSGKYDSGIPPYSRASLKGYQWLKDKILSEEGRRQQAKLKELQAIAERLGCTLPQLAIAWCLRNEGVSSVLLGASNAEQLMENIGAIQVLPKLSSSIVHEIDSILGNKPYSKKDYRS
Alpha-2C adrenergic receptor (Homo sapiens), sequence (P18825 whole entry, looked up): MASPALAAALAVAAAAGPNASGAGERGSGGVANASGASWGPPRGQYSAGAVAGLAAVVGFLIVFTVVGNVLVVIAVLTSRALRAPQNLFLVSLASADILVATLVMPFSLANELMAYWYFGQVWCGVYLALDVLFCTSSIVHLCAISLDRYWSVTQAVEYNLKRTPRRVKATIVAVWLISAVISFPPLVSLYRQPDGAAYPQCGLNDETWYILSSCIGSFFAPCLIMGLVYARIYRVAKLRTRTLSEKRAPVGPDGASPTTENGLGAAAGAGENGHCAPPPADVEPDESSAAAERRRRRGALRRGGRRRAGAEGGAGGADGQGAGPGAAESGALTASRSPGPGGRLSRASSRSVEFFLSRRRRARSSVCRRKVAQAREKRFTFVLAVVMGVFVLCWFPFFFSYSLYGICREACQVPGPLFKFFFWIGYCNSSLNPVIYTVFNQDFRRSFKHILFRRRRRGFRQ

Turning to `CCOC(=O)C1CCN(c2c(N(C)Cc3ccco3)c(=O)c2=O)CC1`, the cell count in assay [1] worked out at 789. The inhibition (commonly the drop in the measured response relative to a control, in per cent) is 0.9% (inactive) in assay [1], -33.1% (inactive) in assay [3], 5.07% (inactive) in assay [7] and 22.7% (inactive) in assay [8]. Moreover, the inhibition of aggregation in assay [2] is 3.8% (inactive). Also, the values for the nuclei count in assay [2] and in assay [3] were 103% and 114%, respectively. The fluorescence slope in assay [4] was -0.576 (inactive). The NADPH fluorescence slope in assay [5] is -2.6e-05 (inactive). For the same molecule, in assay [6], the slope was 0.00601 (inactive).

Turning to `CCCN1CCN(CCCNC(=O)C2CCCN(c3nc4ccc(OCC)cc4s3)C2)CC1` (centres undefined), the cell count in assay [1] was found to be 513. Besides, the inhibition was -14% (inactive) in assay [1], -18.5% (inactive) in assay [3], -9.58% (inactive) in assay [7] and -10.2% (inactive) in assay [8]. For the same molecule, in assay [2], the inhibition of aggregation is 23.6% (inactive). For the same molecule, the results for the nuclei count in assay [2] and in assay [3] were 121% and 119%, respectively. Besides, the fluorescence slope in assay [4] is -0.398 (inactive). The NADPH fluorescence slope in assay [5] was -4.5e-05 (inactive). The slope in assay [6] was 0.00402 (inactive).

For the molecule `COC(=O)C(O)(CC(=O)c1ccc(OC)cc1)C(F)(F)F` (centres undefined), the cell count in assay [1] turned out to be 778. Moreover, the inhibition is -12.8% (inactive) in assay [1], 36% (inactive) in assay [3], 9.29% (inactive) in assay [7] and 9.82% (inactive) in assay [8]. In addition, in assay [2], the inhibition of aggregation is 4.5% (inactive). Moreover, the nuclei count in assay [2] was found to be 100%; in assay [3], 99.4%. The fluorescence slope in assay [4] was -0.507 (inactive). Moreover, in assay [5], the NADPH fluorescence slope was -1.8e-05 (inactive). Moreover, the slope in assay [6] is 0.0048 (inactive).

For the molecule `CCC1Oc2ccc(C)cc2N(CC(=O)N(Cc2cccnc2)Cc2ccc(C)o2)C1=O` (centres undefined), the cell count in assay [1] is 685. Besides, the inhibition was -5.5% (inactive) in assay [1], -9.6% (inactive) in assay [3], 17.7% (inactive) in assay [7] and 24.3% (inactive) in assay [8]. The inhibition of aggregation in assay [2] is 13.1% (inactive). Moreover, the nuclei count was 93.4% in assay [2] and 103% in assay [3]. For the same molecule, the fluorescence slope in assay [4] was -0.599 (inactive). For the same molecule, the NADPH fluorescence slope in assay [5] was -5e-05 (inactive). In assay [6], the slope is 0.00383 (inactive).

For the molecule `COc1ccc(N2CCN(CCCNS(=O)(=O)c3c(C)noc3/C=C/N(C)C)CC2)cc1`, the cell count in assay [1] amounted to 561. For the same molecule, the inhibition in assay [1] was 8.7% (inactive); in assay [3], -36.7% (inactive); in assay [7] it was 3.23% (inactive); in assay [8] it was 38.9% (inactive). In addition, the inhibition of aggregation in assay [2] was -4.3% (inactive). Also, the nuclei count in assay [2] was determined as 101%; in assay [3] it was 73.9%. Also, the fluorescence slope in assay [4] was -0.54 (inactive). Also, in assay [5], the NADPH fluorescence slope is -6e-05 (inactive). Also, the slope in assay [6] is 0.00583 (inactive).

For `COc1ccc(-c2nnc(SCCC(=O)O)n2-c2ccccc2)cc1`, in assay [1], the cell count was 348. The inhibition in assay [1] was 2.5% (inactive); in assay [3], -10.9% (inactive); in assay [7], 12.1% (inactive); in assay [8], 16.4% (inactive). The inhibition of aggregation in assay [2] is -19.5% (inactive). Moreover, the nuclei count in assay [2] is 107%; in assay [3] it was 124%. Moreover, the fluorescence slope in assay [4] was -0.644 (inactive). For the same molecule, in assay [5], the NADPH fluorescence slope was 1.6e-05 (inactive). Besides, in assay [6], the slope is 0.00524 (inactive).

As for `COc1ccc(OC)c(NC(=O)C2C3CC4OC(=O)C2C4C3)c1` (centres undefined), the cell count in assay [1] is 318. For the same molecule, the inhibition in assay [1] was -5.7% (inactive); in assay [3], -119% (inactive); in assay [7] it was 13.4% (inactive); in assay [8], 18.6% (inactive). Moreover, the inhibition of aggregation in assay [2] is 6.4% (inactive). In addition, the nuclei count in assay [2] turned out to be 117%; in assay [3], 114%. Also, the fluorescence slope in assay [4] was -0.322 (inactive). In addition, the NADPH fluorescence slope in assay [5] is -5.4e-05 (inactive). For the same molecule, the slope in assay [6] was 0.0056 (inactive).

In the case of `O=C(c1ccc2c(c1)[nH]c(=S)n1c3ccccc3nc21)N1CCN(c2ncccn2)CC1`, the cell count in assay [1] amounted to 515. In addition, the inhibition in assay [1] was 4.8% (inactive); in assay [3], -28.7% (inactive); in assay [7], 13.2% (inactive); in assay [8] it was 19.4% (inactive). Further, the inhibition of aggregation in assay [2] was -5.1% (inactive). Moreover, the nuclei count in assay [2] worked out at 105%; in assay [3], 114%. For the same molecule, the fluorescence slope in assay [4] is -0.347 (inactive). Also, in assay [5], the NADPH fluorescence slope is -1.3e-05 (inactive). Further, the slope in assay [6] is 0.00281 (inactive).

With `COC(=O)c1nnn(-c2ccccc2)c1N`, the cell count in assay [1] was 314. The inhibition in assay [1] is 10.6% (inactive); in assay [3], -13.3% (inactive); in assay [7], 6.82% (inactive); in assay [8] it was 11.8% (inactive). The inhibition of aggregation in assay [2] was 19% (inactive). Besides, the nuclei count in assay [2] turned out to be 92%; in assay [3], 117%. In addition, in assay [4], the fluorescence slope was -0.506 (inactive). The NADPH fluorescence slope in assay [5] is -2.7e-05 (inactive). Besides, the slope in assay [6] is 0.00571 (inactive).

As to `CCc1ccccc1OCCCCCNCCO`, the cell count in assay [1] turned out to be 459. The inhibition in assay [1] is 3.9% (inactive); in assay [3], 53% (inactive); in assay [7] it was 10.8% (inactive); in assay [8], 31.9% (inactive). Besides, in assay [2], the inhibition of aggregation is 28.4% (inactive). Besides, the nuclei count in assay [2] was found to be 87.2%; in assay [3], 85.2%. For the same molecule, the fluorescence slope in assay [4] was -0.303 (inactive). Besides, in assay [5], the NADPH fluorescence slope is -1e-05 (inactive). Also, the slope in assay [6] was 0.00576 (inactive).

On to `C/C=C(\CS(=O)(=O)c1ccccc1)S(=O)(=O)c1ccccc1`, for which the cell count in assay [1] was determined as 167. Besides, the inhibition in assay [1] is 2.2% (inactive); in assay [3] it was -49.3% (inactive); in assay [7], 19.1% (inactive); in assay [8], 21.9% (inactive). Moreover, the inhibition of aggregation in assay [2] is 9.7% (inactive). Besides, the nuclei count is 101% in assay [2] and 73% in assay [3]. The fluorescence slope in assay [4] was -0.508 (inactive). The NADPH fluorescence slope in assay [5] is -1.7e-05 (inactive). Further, the slope in assay [6] is 0.00524 (inactive).

For `OC1C[N+]2(CCCCC2)C1`, the cell count in assay [1] stood at 278. For the same molecule, the inhibition in assay [1] is 9.3% (inactive); in assay [3] it was 62.9% (active); in assay [7], 11.5% (inactive); in assay [8], 10.3% (inactive). In addition, the inhibition of aggregation in assay [2] is -10.6% (inactive). Moreover, the results for the nuclei count in assay [2] and in assay [3] were 104% and 111%, respectively. Moreover, in assay [4], the fluorescence slope was -0.497 (inactive). For the same molecule, the NADPH fluorescence slope in assay [5] was -5.4e-05 (inactive). For the same molecule, the slope in assay [6] was 0.00461 (inactive).

With `Cc1c(C#N)sc2nc(-c3ccccc3)nc(N3CCCC3)c12`, in assay [1], the cell count amounted to 388. The inhibition in assay [1] is -8.7% (inactive); in assay [3] it was -50% (inactive); in assay [7], 16.9% (inactive); in assay [8] it was 26% (inactive). In assay [2], the inhibition of aggregation was -28.2% (inactive). The figures for the nuclei count in assay [2] and in assay [3] were 99.9% and 130%, respectively. Further, the fluorescence slope in assay [4] was -0.236 (inactive). Besides, the NADPH fluorescence slope in assay [5] was -1.1e-05 (inactive). Also, in assay [6], the slope was 0.011 (active).

With `Cc1cccc(CN2CCC(CNC(=O)C3CCCN(S(=O)(=O)c4cnc[nH]4)C3)CC2)c1` (centres undefined), in assay [1], the cell count came out at 706. Moreover, the inhibition in assay [1] was -12.2% (inactive); in assay [3] it was -61.1% (inactive); in assay [7] it was 18.8% (inactive); in assay [8], 27.2% (inactive). The inhibition of aggregation in assay [2] is 10.2% (inactive). The nuclei count amounted to 106% in assay [2] and 125% in assay [3]. The fluorescence slope in assay [4] is -0.518 (inactive). For the same molecule, the NADPH fluorescence slope in assay [5] was -3.2e-05 (inactive). Besides, the slope in assay [6] was 0.0058 (inactive).
